PubChem BioAssay
Active and inactive are the calls of the source.

Assays:
[1] = test system: PRMT1 (protein arginine N-methyltransferase 1); experiment: small molecules binding arginine methyltransferase PRMT1 – biochemical, small-molecule microarray, 635 nm fluorescence, primary screen (AID 1088); conditions: higher = more signal;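 note: binding of Prmt1 protein to compounds spotted on small-molecule microarray slides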
[2] = growth effects on S. cerevisiae YJM789 – YJM789 clinical isolate, OD600, 24 h, basal, primary screen (AID 1089); conditions: higher = more signal, called active from +8 up or from −8 down;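 note: growth of clinical yeast isolate S. cerevisiae YJM 789 seeded 1000 cells per well; test concentration not given here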
[3] = S. pombe growth modifiers, basal conditions – strain 972, OD600, 24 h, no modulator, primary screen (AID 1090);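 note: basal condition with compound alone and no growth modifier present; test concentration not given here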; conditions: S. pombe 972 growth, higher = more signal, called active from +8 up or from −8 down
[4] = budding yeast growth modifiers under rapamycin – strain BY4716, OD600, 96 h, primary screen (AID 1091); note: test concentration not given here; conditions: S. cerevisiae BY4716 + rapamycin, higher = more signal, called active from +8 up or from −8 down
[5] = target: Torsin-1A-interacting protein 2 (Homo sapiens) (UniProt Q8NFQ8); experiment: small molecules binding lysate-expressed LULL1 – cell lysate, human LULL1 lysate, 635/667 nm fluorescence, primary screen (AID 1092); conditions: small-molecule microarray, hLULL1 lysate binding, 635 nm fluorescence; higher = more signal;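 note: probe is lysate of COS7 cells overexpressing human LULL1; score merges per-feature 667 nm fluorescence with signal-to-noise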
Chain of Torsin-1A-interacting protein 2 (Homo sapiens) (Q8NFQ8 whole entry, looked up): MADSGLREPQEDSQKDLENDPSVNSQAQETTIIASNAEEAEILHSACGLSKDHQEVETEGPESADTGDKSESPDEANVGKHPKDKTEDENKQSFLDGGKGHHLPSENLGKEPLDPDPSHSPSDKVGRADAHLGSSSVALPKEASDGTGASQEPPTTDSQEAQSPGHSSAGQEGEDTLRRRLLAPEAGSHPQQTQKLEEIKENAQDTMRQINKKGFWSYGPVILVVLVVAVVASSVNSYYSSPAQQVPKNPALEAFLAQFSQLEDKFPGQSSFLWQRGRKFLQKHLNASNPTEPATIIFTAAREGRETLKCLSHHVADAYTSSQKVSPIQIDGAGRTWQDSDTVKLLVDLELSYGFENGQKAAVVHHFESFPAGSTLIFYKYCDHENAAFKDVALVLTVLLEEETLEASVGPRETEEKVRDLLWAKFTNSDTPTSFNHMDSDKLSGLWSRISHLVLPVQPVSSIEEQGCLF

[6] = optical density change of DRC41 E. coli – strain DRC41, OD650, 24 h, E. coli filamentation project, primary screen (AID 1093);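 note: MC1000 strain lacking acrAB efflux and sulA so SOS filamentation is blocked; test concentration not given here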; conditions: E. coli DRC41 growth, higher = more signal, called active from +8 up or from −8 down
[7] = probe aLefty2 binding to arrayed compounds – biochemical, biotinylated probe, 635/667 nm fluorescence, primary screen (AID 1094); conditions: small-molecule microarray, higher = more signal;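 note: score merges spot fluorescence near 667 nm with spot signal-to-noise ratio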
[8] = test system: Noggin (protein binding on small-molecule microarray); experiment: small molecules binding Noggin protein – biochemical, 635/667 nm fluorescence, primary screen (AID 1095); conditions: 635 nm fluorescence, higher = more signal;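 note: score merges 667 nm feature fluorescence with signal to noise over triplicate slides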
[9] = target: Neurogenic locus notch homolog protein 3 (Homo sapiens) (UniProt Q9UM47); experiment: small molecules binding NOTCH3 protein – biochemical, 635/667 nm fluorescence, primary screen (AID 1096); conditions: small-molecule microarray, 635 nm fluorescence, higher = more signal
Chain of Neurogenic locus notch homolog protein 3 (Homo sapiens) (Q9UM47 whole entry, looked up): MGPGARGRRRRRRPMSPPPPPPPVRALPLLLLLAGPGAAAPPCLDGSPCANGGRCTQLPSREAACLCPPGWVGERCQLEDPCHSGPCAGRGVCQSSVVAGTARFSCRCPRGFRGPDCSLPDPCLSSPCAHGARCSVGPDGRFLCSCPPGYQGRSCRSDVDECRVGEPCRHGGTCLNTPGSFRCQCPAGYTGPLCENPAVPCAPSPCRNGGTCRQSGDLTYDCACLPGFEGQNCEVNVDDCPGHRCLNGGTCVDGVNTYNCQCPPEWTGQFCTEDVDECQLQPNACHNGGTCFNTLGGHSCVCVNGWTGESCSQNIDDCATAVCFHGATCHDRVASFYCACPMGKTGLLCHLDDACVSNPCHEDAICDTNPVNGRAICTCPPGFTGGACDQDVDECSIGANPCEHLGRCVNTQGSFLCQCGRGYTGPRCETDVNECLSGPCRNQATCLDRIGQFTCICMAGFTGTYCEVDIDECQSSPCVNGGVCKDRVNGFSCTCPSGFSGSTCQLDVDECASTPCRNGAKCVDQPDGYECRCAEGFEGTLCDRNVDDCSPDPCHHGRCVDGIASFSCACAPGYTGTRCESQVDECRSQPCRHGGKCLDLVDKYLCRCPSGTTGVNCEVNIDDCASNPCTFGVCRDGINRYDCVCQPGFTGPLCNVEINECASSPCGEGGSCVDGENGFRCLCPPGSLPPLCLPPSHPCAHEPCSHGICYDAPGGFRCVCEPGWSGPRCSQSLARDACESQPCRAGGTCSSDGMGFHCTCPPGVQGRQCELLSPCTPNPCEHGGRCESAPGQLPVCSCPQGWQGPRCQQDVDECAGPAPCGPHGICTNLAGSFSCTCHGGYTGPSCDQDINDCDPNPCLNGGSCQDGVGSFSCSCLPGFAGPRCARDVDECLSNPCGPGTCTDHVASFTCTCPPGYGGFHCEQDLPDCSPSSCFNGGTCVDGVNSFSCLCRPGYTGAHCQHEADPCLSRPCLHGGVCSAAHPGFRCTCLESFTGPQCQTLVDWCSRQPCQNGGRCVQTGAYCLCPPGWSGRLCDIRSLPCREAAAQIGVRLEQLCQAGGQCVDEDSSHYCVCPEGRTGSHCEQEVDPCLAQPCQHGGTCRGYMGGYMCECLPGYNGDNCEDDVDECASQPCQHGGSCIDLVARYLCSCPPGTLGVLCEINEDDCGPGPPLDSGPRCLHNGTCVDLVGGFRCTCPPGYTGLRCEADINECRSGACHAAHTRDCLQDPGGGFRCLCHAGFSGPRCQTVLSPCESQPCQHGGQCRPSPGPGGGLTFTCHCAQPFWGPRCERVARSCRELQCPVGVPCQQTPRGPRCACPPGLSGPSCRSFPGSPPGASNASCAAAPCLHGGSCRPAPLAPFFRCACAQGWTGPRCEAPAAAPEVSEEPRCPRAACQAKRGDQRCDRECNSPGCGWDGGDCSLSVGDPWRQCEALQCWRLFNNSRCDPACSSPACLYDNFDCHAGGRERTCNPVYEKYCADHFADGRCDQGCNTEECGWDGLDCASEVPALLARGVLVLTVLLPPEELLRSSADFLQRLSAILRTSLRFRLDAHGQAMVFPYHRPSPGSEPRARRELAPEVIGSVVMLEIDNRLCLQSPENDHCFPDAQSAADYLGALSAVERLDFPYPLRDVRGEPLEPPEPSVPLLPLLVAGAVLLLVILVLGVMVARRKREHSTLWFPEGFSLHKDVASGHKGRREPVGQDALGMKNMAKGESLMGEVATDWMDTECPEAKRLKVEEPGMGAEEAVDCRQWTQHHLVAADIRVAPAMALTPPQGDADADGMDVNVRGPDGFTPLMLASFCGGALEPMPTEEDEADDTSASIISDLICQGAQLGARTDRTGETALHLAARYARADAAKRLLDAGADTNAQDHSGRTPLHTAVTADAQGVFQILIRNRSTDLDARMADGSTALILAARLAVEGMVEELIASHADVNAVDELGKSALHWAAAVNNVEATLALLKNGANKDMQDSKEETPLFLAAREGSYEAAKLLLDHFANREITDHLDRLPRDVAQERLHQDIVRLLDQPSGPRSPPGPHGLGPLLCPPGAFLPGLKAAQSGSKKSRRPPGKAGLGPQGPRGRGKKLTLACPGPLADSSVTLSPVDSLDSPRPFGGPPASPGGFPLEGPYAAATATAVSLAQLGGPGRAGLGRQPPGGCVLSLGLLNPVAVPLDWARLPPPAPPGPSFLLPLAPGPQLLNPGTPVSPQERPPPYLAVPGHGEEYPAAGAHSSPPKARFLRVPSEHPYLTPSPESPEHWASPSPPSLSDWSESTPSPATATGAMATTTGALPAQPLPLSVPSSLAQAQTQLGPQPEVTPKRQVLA

[10] = probe aEGFR binding to arrayed compounds – biochemical, biotinylated probe, 635/667 nm fluorescence, primary screen (AID 1097); conditions: small-molecule microarray, higher = more signal;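 note: probe is a biotinylated anti-EGFR antibody binding compounds printed on slides; score combines fluorescence near 667 nm and signal to noise of each spot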
[11] = test system: Plasmodium falciparum Sir2 (PF13_0152, Sir2A); experiment: Plasmodium falciparum Sir2A binding compounds – biochemical, small-molecule microarray, 635 nm fluorescence, primary screen (AID 1098); conditions: fluorescence 635 nm, higher = more signal;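 note: score merges spot fluorescence intensity with its signal-to-noise ratio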
[12] = probe aDKK1 binding to arrayed compounds – biochemical, biotinylated probe, 635/667 nm fluorescence, primary screen (AID 1099); conditions: small-molecule microarray, higher = more signal;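 note: score merges 667nm spot fluorescence with signal to noise across triplicate slides; reference of the scale not given here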
[13] = probe aCHRDL2 binding to arrayed compounds – biochemical, biotinylated probe, 635/667 nm fluorescence, primary screen (AID 1100); conditions: small-molecule microarray, higher = more signal
[14] = change in splice reporter luminescence, either direction, cell-based, HEK293, spliceosome inhibition project, primary screen (AID 1101); conditions: HEK293 splicing luciferase reporter, 24 h, higher = more signal, called active from +8 up or from −8 down;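 note: HEK293 cells carrying a splicing-competent luciferase reporter gene; test concentration not given here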
[15] = target: Fibroblast growth factor 10 (Homo sapiens) (UniProt O15520); experiment: compounds binding fibroblast growth factor 10 – biochemical, small-molecule microarray, 635 nm fluorescence, primary screen (AID 1102); conditions: FGF10 binding, fluorescence 635 nm, higher = more signal
Chain of Fibroblast growth factor 10 (Homo sapiens) (O15520 whole entry, looked up): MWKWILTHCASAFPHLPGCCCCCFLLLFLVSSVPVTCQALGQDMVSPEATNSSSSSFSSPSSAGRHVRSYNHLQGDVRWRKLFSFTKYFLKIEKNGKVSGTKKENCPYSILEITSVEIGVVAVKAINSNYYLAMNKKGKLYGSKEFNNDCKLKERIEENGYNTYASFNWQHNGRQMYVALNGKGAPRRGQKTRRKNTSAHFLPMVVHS

[16] = test system: glycogen synthase kinase-3 (GSK3A per assay name; protocol says GSK3B); experiment: compounds binding glycogen synthase kinase-3 – biochemical, small-molecule microarray, 635 nm fluorescence, GSK3A, primary screen (AID 1103); conditions: fluorescence 635 nm, higher = more signal; note: the record names both GSK3A and GSK3B
[17] = target: Epidermal growth factor receptor (Homo sapiens) (UniProt P00533); experiment: compounds binding epidermal growth factor receptor – biochemical, small-molecule microarray, 635 nm fluorescence, primary screen (AID 1104); conditions: EGFR binding, higher = more signal;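 note: score merges 667 nm emission intensity with spot signal to noise over triplicate slides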
Chain of Epidermal growth factor receptor (Homo sapiens) (P00533 whole entry, looked up): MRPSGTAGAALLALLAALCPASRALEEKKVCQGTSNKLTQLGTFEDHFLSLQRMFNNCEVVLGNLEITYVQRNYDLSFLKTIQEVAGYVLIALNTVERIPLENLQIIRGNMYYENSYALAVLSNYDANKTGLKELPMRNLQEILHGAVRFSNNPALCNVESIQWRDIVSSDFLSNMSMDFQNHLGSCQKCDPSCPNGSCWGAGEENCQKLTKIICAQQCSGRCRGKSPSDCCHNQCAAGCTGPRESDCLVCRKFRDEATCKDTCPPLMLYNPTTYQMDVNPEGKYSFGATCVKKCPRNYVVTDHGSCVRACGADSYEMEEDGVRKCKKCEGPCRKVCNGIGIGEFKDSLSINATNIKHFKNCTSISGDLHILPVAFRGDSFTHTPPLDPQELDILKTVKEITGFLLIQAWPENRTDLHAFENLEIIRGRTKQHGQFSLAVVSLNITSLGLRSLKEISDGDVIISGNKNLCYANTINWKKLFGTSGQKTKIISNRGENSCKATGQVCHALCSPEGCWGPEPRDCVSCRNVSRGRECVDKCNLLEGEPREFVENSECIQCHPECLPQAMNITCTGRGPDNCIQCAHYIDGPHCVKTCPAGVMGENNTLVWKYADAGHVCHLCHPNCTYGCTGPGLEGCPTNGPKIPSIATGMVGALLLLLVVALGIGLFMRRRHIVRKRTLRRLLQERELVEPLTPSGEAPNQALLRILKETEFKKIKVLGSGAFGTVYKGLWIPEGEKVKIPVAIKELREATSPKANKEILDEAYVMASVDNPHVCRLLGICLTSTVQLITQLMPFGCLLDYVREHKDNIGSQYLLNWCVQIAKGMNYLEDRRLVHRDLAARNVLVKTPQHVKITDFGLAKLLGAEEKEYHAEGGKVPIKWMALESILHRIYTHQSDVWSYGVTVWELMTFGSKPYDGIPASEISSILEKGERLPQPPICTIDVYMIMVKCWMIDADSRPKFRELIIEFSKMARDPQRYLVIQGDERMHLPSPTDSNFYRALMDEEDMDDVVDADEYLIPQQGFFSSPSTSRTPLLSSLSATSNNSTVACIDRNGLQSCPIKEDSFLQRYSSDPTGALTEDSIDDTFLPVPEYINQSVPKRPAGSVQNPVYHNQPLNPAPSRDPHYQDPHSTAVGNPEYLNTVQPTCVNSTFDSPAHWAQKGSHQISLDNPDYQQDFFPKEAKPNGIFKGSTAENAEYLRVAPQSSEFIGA

[18] = target: Follistatin-related protein 3 (Homo sapiens) (UniProt O95633); experiment: compounds binding follistatin-related protein 3 – biochemical, small-molecule microarray, 635 nm fluorescence, primary screen (AID 1105); conditions: FSTL3 binding, higher = more signal;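 note: score merges emission near 667 nm and signal to noise per printed spot across three slides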
Chain of Follistatin-related protein 3 (Homo sapiens) (O95633 whole entry, looked up): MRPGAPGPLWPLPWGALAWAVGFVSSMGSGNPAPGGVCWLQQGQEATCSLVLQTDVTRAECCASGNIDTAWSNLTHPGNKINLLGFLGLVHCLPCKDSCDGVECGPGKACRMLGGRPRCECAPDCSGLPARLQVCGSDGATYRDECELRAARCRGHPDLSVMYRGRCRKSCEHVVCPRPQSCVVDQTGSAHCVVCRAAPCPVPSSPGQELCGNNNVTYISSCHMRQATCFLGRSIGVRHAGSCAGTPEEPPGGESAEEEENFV

[19] = target: Dickkopf-related protein 1 (Homo sapiens) (UniProt O94907); experiment: small molecules binding DKK1 protein – biochemical, small-molecule microarray, 635 nm fluorescence scan, primary screen (AID 1106); conditions: higher = more signal;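 note: score merges emission near 667 nm with signal to noise over three replicate slides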
Chain of Dickkopf-related protein 1 (Homo sapiens) (O94907 whole entry, looked up): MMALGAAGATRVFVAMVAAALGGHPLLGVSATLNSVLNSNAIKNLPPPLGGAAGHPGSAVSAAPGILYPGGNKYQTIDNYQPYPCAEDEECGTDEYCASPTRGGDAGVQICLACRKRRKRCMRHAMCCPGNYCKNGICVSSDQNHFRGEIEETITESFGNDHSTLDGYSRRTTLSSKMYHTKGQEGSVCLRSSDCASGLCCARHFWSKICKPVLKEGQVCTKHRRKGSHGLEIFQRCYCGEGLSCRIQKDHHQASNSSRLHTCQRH

[20] = test system: Inhibin beta A chain (activin A); experiment: small molecules binding activin A – biochemical, small-molecule microarray, 635 nm fluorescence scan, primary screen (AID 1107); conditions: INHBA, higher = more signal;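 note: mouse activin A protein probed at 4.33 µg/mL on printed slides; score merges bound-protein fluorescence near 667 nm with spot signal-to-noise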

Row | Compound | composite z-score [1] | z-score [2] | z-score [3] | z-score [4] | composite z-score [5] | z-score [6] | composite z-score [7] | composite z-score [8] | composite z-score [9] | composite z-score [10] | composite z-score [11] | composite z-score [12] | composite z-score [13] | z-score [14] | composite z-score [15] | composite z-score [16] | composite z-score [17] | composite z-score [18] | composite z-score [19] | composite z-score [20]
1 | O=C1CCCC2OC12C(O)CCc1ccccc1 (stereo not given) | -0.071 | 0.238 (inactive) | 0.211 (inactive) | 0.164 (inactive) | -0.0258 | 0.454 (inactive) | -0.215 | 0.373 | 0.0248 | 0.395 | -0.2 | -0.45 | -0.503 | 0.00999 (inactive) | 0.558 | 0.263 | 0.548 | 0.495 | 0.372 | 0.399
2 | COCCCNC(=O)[C@]1(Cc2ccccc2)N=C(c2ccc(OCCCO)cc2)O[C@@H]1c1ccccc1 | 1.44 | -1 (inactive) | -1.32 (inactive) | -1.41 (inactive) | 3.61 | -0.806 (inactive) | 0.0814 | 0.468 | 0.129 | -0.0594 | 1.73 | -0.0501 | 0.755 | 0.0778 (inactive) | 1.16 | 0.618 | -0.578 | -0.351 | -0.894 | 0.455
3 | CC(C)(C)N1C(=O)[C@H]2[C@H]3[C@H](O)[C@H](O)CC(=NO[C@@H]4O[C@H](CO)[C@@H](O)[C@H](O)[C@H]4O)[C@@H]3CC[C@H]2C1=O | 1.49 | -0.233 (inactive) | -0.113 (inactive) | -1.47 (inactive) | 1.97 | 0.637 (inactive) | -0.217 | 0.564 | 0.794 | -0.0229 | 0.756 | -0.393 | -0.854 | 0.519 (inactive) | 0.522 | 0.869 | 0.768 | 1.01 | 1.15 | 0.911
4 | COCCCNC(=O)[C@@]1(Sc2ccc(C)cc2)CC(=O)N(Cc2ccccc2)[C@@H]1c1ccc(CO)cc1I | 0.785 | -1.69 (inactive) | -2.82 (inactive) | 0.999 (inactive) | 0.936 | 0.248 (inactive) | 0.556 | -1.53 | -1 | 0.0097 | 0.179 | 0.996 | 1.31 | -0.606 (inactive) | -0.144 | -0.969 | -1.28 | -0.238 | -1.4 | 1.12
5 | CCN1C(=O)[C@H]2[C@H]3[C@H](O)[C@H](O)CC(=NOCc4ccccc4)[C@@H]3CC[C@H]2C1=O | 0.54 | -2.27 (inactive) | -0.784 (inactive) | -0.433 (inactive) | 0.558 | -0.558 (inactive) | -0.0917 | 0.339 | 0.761 | -0.0568 | 0.119 | 0.214 | -0.585 | -1.02 (inactive) | 0.302 | 0.478 | 0.33 | 0.51 | 0.267 | 0.383
6 | CN1C(=O)C2C=CC(C(O)c3ccc(Br)cc3)N(N(c3ccccc3)c3ccccc3)C2C1=O (stereo not given) | 0.289 | 0.351 (inactive) | 1.27 (inactive) | 2.27 (inactive) | 1.94 | -1.24 (inactive) | 0.238 | -0.482 | 0.585 | 0.146 | 0.259 | 0.359 | 1.04 | 0.605 (inactive) | -0.14 | -0.0403 | -0.211 | 0.0397 | -0.626 | 1.26
7 | O=C1c2ccccc2[C@@]2(Cc3ccccc3N(C3CC3)C2=O)[C@H](c2ccc(CO)cc2)N1Cc1ccccc1C(F)(F)F | 0.51 | -0.104 (inactive) | -0.995 (inactive) | -1.47 (inactive) | 1.83 | -2.03 (inactive) | 0.104 | -1.31 | -0.0714 | -0.171 | -0.0922 | 0.261 | 0.281 | -0.628 (inactive) | -0.837 | -0.433 | -0.942 | -0.672 | -1.2 | 0.394
8 | O=C(CS)NCCCCCNC(=O)[C@@H]1C[C@@H]2C(=O)N[C@@H](Cc3ccccc3)C(=O)N2[C@@H]1c1ccc(O)cc1 | 1.47 | 0.176 (inactive) | -0.321 (inactive) | 0.858 (inactive) | 3.06 | 1.28 (inactive) | -0.0687 | -0.306 | 0.373 | -0.104 | 1 | 0.121 | 0.526 | 0.339 (inactive) | 1.02 | 1.17 | -0.146 | 0.265 | 0.325 | -0.516
9 | COC(=O)CC=C[C@H](C)[C@H](CO)NS(=O)(=O)c1ccc(C)cc1 | 0.562 | -0.0524 (inactive) | -0.256 (inactive) | -0.142 (inactive) | 0.368 | -0.518 (inactive) | -0.243 | 0.504 | 0.506 | -0.0953 | 0.227 | -0.397 | -0.707 | 0.636 (inactive) | 0.62 | 0.252 | 0.573 | 0.48 | 0.987 | -0.273
10 | C[C@@H]1CC[C@H]2C(=O)O[C@H](COc3ccc(C(C)(C)C)cc3)CN2[C@H]1c1ccc(Br)cc1 | -0.59 | 1.55 (inactive) | 0.406 (inactive) | 1.4 (inactive) | -0.121 | -0.756 (inactive) | -0.291 | -0.273 | -0.428 | -0.122 | 0.751 | -0.136 | -0.299 | 0.148 (inactive) | -0.0611 | -0.533 | -0.287 | -0.175 | 0.0539 | 0.352
